Many of the other results were omitted from the sample, so hits are more common in it than they were.
G9a block: blocks human histone lysine methyltransferase G9a; 8.8% of 350,000 active; Potency, µM (doses to about 102 µM), hits mostly inhibitors; AID 504332; Q96KQ7; G9a H3K9 monomethylation, AlphaScreen, 2 h; further: nearly all actives have a fitted effect of over 75% in size
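Readings reflect AlphaScreen signal from monomethyl-H3K9 antibody detection. HMT at 20 nM; substrate b-H3K9 500 nM; cofactor SAM 20 uM; 2 h RT reaction; compounds tested as titrations in qHTS with 15 min preincubation.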
12-LOX inh: blocks human arachidonate 12S-lipoxygenase; purified 12hLO, xylenol orange hydroperoxide absorbance; Potency, µM (top dose mostly 108 µM), usual class: inhibitors; 1.1% of 580,000 active; AID 1671190
Target sequence (P18054 whole entry, looked up): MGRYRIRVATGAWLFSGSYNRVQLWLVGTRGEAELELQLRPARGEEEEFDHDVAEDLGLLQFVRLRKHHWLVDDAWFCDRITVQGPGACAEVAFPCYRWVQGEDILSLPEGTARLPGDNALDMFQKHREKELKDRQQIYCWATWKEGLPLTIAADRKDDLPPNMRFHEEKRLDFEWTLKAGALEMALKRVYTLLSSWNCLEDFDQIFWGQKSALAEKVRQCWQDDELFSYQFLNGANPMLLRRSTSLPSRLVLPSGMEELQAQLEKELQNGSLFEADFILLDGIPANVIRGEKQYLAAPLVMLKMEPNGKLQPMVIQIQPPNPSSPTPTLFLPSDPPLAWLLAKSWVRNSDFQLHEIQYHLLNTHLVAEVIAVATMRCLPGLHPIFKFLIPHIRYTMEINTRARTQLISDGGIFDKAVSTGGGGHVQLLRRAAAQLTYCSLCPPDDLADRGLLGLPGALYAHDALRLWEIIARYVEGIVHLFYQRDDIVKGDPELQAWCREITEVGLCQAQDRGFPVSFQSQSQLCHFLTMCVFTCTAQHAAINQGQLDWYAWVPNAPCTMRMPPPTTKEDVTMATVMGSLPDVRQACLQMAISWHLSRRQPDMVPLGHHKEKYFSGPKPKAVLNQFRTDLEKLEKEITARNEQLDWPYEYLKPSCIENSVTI
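Hydroperoxide product was detected by ferrous iron/xylenol orange as the 573 to 405 nm absorbance ratio. Arachidonic acid at 40 uM (final) was turned over for 30 min at room temperature by 150 nM human 12hLO, pH 7.0 Hepes buffer, after 15 min compound preincubation.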
VDR inhibitor: blocks the human vitamin D receptor. P11473. VDR-SRC2-3 peptide fluorescence polarization, 2 h. Potency, µM, most hits filed as inhibitors. 0.93% of 400,000 active
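Inhibition of the VDR/SRC2-3 peptide interaction is quantified by fluorescence polarization. Compounds (23 nl, pintool) incubate with the reagents for 2 hours at ambient room temperature.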
Sfp PPTase inh: blocks B. subtilis Sfp PPTase activity | Q9F4F7 | Biochemical Sfp PPTase activity, qHTS | Potency, µM, usual class: inhibitors | 3.5% of 310,000 active | AID 1490;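 further: the enzyme is Sfp with the accession as filed and its product quenches rhodamine fluorescence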
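With Hepes-Na pH 7.6 buffer containing 10 mM MgCl2, Sfp (15 nM) modified BHQ-2-YbbR (12.5 uM) using rhodamine-CoA (5 uM). Two reads 30 minutes apart at 525/598 nm yielded each well's rate.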
Glioma ERSR ind: induces the endoplasmic reticulum stress response in human glioma cells | 0.02% of 420,000 active | U87-MG GRP78 promoter luciferase reporter, 16 h | Potency, µM, hits mostly activators; further: series mostly up to about 76 µM; nearly all actives have a fitted effect of over 35% in size
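Stably transfected U87-MG human glioma cells carrying a GRP78-based luminescent sensor were seeded at 1000 cells/well, pin-dosed with compounds and incubated 16 h. Luciferase reagent was then added, and end-point luminescence was read after 10 min at room temperature.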
Each line names hits and unclear results; the compound was inactive in the other large screens. The call rests on the fitted dose curve; in most records, active means well fitted curve in the direction sought with a large enough effect; inconclusive means small, poorly fitted or top-dose-only effect, or another doubt; inactive means no such curve, though single readings can be large; an effect the other way counts as inactive or inconclusive.

Cc1c(C(=O)N2CCC(c3nc4ccccc4o3)CC2)oc2ccc(Cl)cc12	none (no result: G9a block, VDR inhibitor, Sfp PPTase inh, Glioma ERSR ind)
CCc1cccc(NS(=O)(=O)c2c(C)nc3scc(C)n3c2=O)c1	G9a block 28µM
CCN(CC)S(=O)(=O)c1ccc(C(=O)Nc2nnc(C(C)C)s2)cc1	G9a block 35µM
COc1ccc(C2C(C#N)=C(N)OC3=C2C(=O)CC(c2ccccc2)C3)cc1 (stereo not given)	none (no result: G9a block, VDR inhibitor, Sfp PPTase inh, Glioma ERSR ind)
Cc1ccc(N2C(=O)c3ccccc3C2Nc2ccc(S(=O)(=O)N3CCCCC3)cc2)nc1 (stereo not given)	G9a block inconclusive
Cc1nc2cc(NC(=O)COc3cccc(C)c3C)ccc2o1	none (no result: G9a block, VDR inhibitor, Sfp PPTase inh, Glioma ERSR ind)
CCC(=O)N(Cc1ccc(S(N)(=O)=O)cc1)C1CC(=O)N(c2ccc(OC)cc2)C1=O (stereo not given)	G9a block 8.9µM
COc1ccc(-c2cn3nc4c(nc3n2)CCCC4)cc1	G9a block 79µM, 12-LOX inh inconclusive
COc1ccc(NC(=O)CCc2ncc(-c3ccccc3F)o2)cc1Cl	none (no result: G9a block, VDR inhibitor, Sfp PPTase inh, Glioma ERSR ind)
Cc1cccc(NC(=S)Nc2cccc(C(F)(F)F)c2)n1	12-LOX inh inconclusive
CCN1CCN(C(=S)NCC2CCCO2)CC1 (stereo not given)	G9a block 40µM
CC(C)C(=O)Nc1nc2ccc(S(C)(=O)=O)cc2s1	none (no result: G9a block)
COc1ccc(C(=O)CC2(O)C(=O)Nc3ccc(F)cc32)cc1 (stereo not given)	none (no result: G9a block, VDR inhibitor, Sfp PPTase inh, Glioma ERSR ind)
CC(C)(C)c1ccc(OCC(=O)NNC(=S)NC(=O)c2ccccc2[N+](=O)[O-])c(Br)c1	G9a block 44.7µM, 12-LOX inh inconclusive, Sfp PPTase inh 39.8µM
COC(=O)c1sccc1NC(=O)/C=C/c1c(Cl)cccc1Cl	Sfp PPTase inh 40µM
CCc1nnc(NC(=O)CN2CCN(C3CCCCC3)CC2)s1	G9a block 10µM, Sfp PPTase inh 89.1µM
Cc1ccc(NS(=O)(=O)c2ccc(-c3cnc(C4CC4)o3)cc2)cc1F	12-LOX inh 3.5µM (no result: G9a block, VDR inhibitor, Sfp PPTase inh, Glioma ERSR ind)
CN1CCN(CCCCOc2ccc(Br)cc2)CC1	G9a block 4.5µM, 12-LOX inh inconclusive
O=C(Nc1ccccc1)C(Cl)C(=O)c1ccccc1 (stereo not given)	12-LOX inh inconclusive, VDR inhibitor inconclusive, Sfp PPTase inh 14.1µM
O=C(NC1CCN(Cc2ccccc2)CC1)c1cc2cc(F)ccc2[nH]1	none (no result: G9a block, VDR inhibitor, Sfp PPTase inh, Glioma ERSR ind)
O=C(COC(=O)c1cc(-c2ccco2)nc2ccccc12)NCc1ccc2c(c1)OCO2	G9a block 13µM, 12-LOX inh inconclusive
Cc1c(C)c2ccc(OCC(=O)OCc3ccccc3)c(C)c2oc1=O	none (no result: G9a block, VDR inhibitor, Sfp PPTase inh, Glioma ERSR ind)
COc1ccc(-n2nc(C(=O)O)c3ccccc3c2=O)c(OC)c1	none
C#CCNC(=O)c1nc(-c2ccccc2OC)c2cnccn12	none (no result: G9a block, VDR inhibitor, Sfp PPTase inh, Glioma ERSR ind)
COC(=O)[C@@]1(Cc2ccc(F)cc2)[C@H]2c3cc(C(=O)N(C)C)n(CCc4ccc(OC)c(Br)c4)c3C[C@H]2CN1C(=O)c1ccccc1	G9a block 25µM
CCc1nnc(NC(=O)CN2CC(C)OC(C)C2)s1 (stereo not given)	none
Cn1c(O)c(N=Nc2ccccc2)c2ccccc21	G9a block 22µM, Sfp PPTase inh 50µM
CO/N=C(\C(=O)N[C@@H]1C(=O)N2C(C(=O)[O-])=C(C[n+]3cccc4c3CCCC4)CS[C@H]12)c1csc(N)n1	none (no result: G9a block, 12-LOX inh, VDR inhibitor, Sfp PPTase inh)
COc1cc(/C=C2\C(=O)NN(c3ccccc3)C2=O)cc([N+](=O)[O-])c1O	G9a block 16µM, 12-LOX inh inconclusive, Sfp PPTase inh inconclusive
Cc1cn(C2CC(O)C(CO)O2)c(=O)[nH]c1=O (stereo not given)	none (no result: G9a block, 12-LOX inh)
Cc1nnsc1C(=O)N1CCCC(Nc2ccc(C(C)C)cc2)C1 (stereo not given)	G9a block inconclusive
CC(O)CNC(=O)C1CCN(Cc2ccc(OCc3ccccc3)cc2)CC1 (stereo not given)	G9a block 3.98µM, Sfp PPTase inh inconclusive
S=C1NC2(CCCCC2)Nc2ccccc21	G9a block 45µM
COc1cc(NS(=O)(=O)c2cc(-c3cnc(C4CC4)o3)ccc2C)cc(OC)c1	none (no result: G9a block, VDR inhibitor, Sfp PPTase inh, Glioma ERSR ind)
Fc1ccc(-c2cnc(CN3CCN(c4ccccc4Cl)CC3)o2)cc1	none (no result: G9a block, VDR inhibitor, Sfp PPTase inh, Glioma ERSR ind)
Cc1cccc(NC(=O)c2cnn(-c3ccc(F)cc3)c2C2CCNCC2)c1C	G9a block 35µM
CC(=O)c1ccc(OCC(O)CN2CCN(c3ccc(F)cc3)CC2)cc1 (stereo not given)	G9a block inconclusive, 12-LOX inh inconclusive
CCCN(CC1CC1)C(=O)CNC(N)=O	none (no result: G9a block, VDR inhibitor, Sfp PPTase inh, Glioma ERSR ind)
COc1ccc(CC(=O)NCCS(=O)(=O)N2CCN(c3ccccc3)CC2)cc1	G9a block 45µM (no result: Sfp PPTase inh)

Source: PubChem BioAssay (National Center for Advancing Translational Sciences (NCATS))
